Measured values as given in PubChem BioAssay AID2391 (Southern Research Specialized Biocontainment Screening …, 2010).
Hit rate of the full screen: of about 310,000 compounds, about 410 (0.13%) were called active. About 2% were inconclusive and are not listed. No rule for the calls is given here. Only a sample is shown. Entries with a potency or affinity are not part of this list.

assay: inhibition of RSV-induced cytopathic effect – HEp-2 cells, primary 10 µM value included (AID 2391); settings: at 10 µM, hits give high values

| Compound | CPE inhibition |
| --- | --- |
| O=C(CNC(=O)c1ccc(Br)o1)NNC(=O)c1cccc(Cl)c1 | -2.18% (inactive) |
| O=C1N=c2ccccc2=C1c1sc(NS(=O)(=O)c2ccccc2)nc1O | 4.47% (inactive) |
| CCOC(=O)N1CCC(N2CCCC(CO)(Cc3ccccc3C)C2)CC1 (configuration not stated) | 0.07% (inactive) |
| CC(=O)c1cccc(NC(=O)c2csc3c2CCCCC3)c1 | 13.4% (inactive) |
| N#Cc1ccccc1CSc1ncccc1C(=O)O | -0.85% (inactive) |
| CCOC(=O)C1=C(NC(=S)NC(=O)c2ccccc2)c2ccccc2CC1(C)CC (configuration not stated) | 43.2% (inactive) |
| CCOC(=O)C1=C(NC(=S)NC(=O)c2ccccc2)c2ccccc2CC1(C)C | 7.06% (inactive) |
| CCOc1cc(/C=C2\SC(=NC)N(C)C2=O)c(Br)cc1OC(C)=O | 1.71% (inactive) |
| Cc1cccc(C)c1OCc1n[nH]c(=S)o1 | 0.21% (inactive) |
| Cc1ccc2c(c1)COc1c3ccc(C(=O)N[C@@H](CO)C(C)C)cc3nn1-2 | 15% (inactive) |
| Cc1ccc2c(c1)COc1c3ccc(C(=O)NC(C)C)cc3nn1-2 | 16.2% (inactive) |
| CCN(CC)CCN(Cc1cc2cc3c(cc2[nH]c1=O)OCO3)C(=S)NCc1ccco1 | -1.07% (inactive) |
| CCOC(=O)CN1C(=O)N[C@@H](c2ccccc2)C(C(C)=O)=C1C | 2.81% (inactive) |
| CCOC(=O)CN1C(=O)N[C@@H](c2cccc(F)c2)C(C(=O)OC)=C1C | 9.26% (inactive) |
| OC(CNC1CCCC1)COc1ccc(Cl)cc1 (configuration not stated) | -0.21% (inactive) |
| COc1ccc(OC)c(CN2CCC(CO)(CCOc3ccccc3)CC2)c1 | -2.58% (inactive) |
| O=C(Nc1nc2c(s1)CCCC2)c1cccc(S(=O)(=O)N2CCCc3ccccc32)c1 | 7.22% (inactive) |
| O=C(COc1ccccc1)Nc1nc2c(s1)CCCC2 | 14% (inactive) |
| O=C(CCCc1cccs1)Nc1nc2c(s1)CCCC2 | 1.81% (inactive) |
| O=C(Nc1nc2c(s1)CCCC2)c1ccc(S(=O)(=O)N2CCCc3ccccc32)cc1 | 1.63% (inactive) |
| O=C(Nc1nc2c(s1)CCCC2)c1cccs1 | 14.3% (inactive) |
| COc1ccc(OCC(=O)Nc2nc3c(s2)CCCC3)cc1 | 6.78% (inactive) |
| COC(=O)c1ccc(C(C(=O)NC2CCCCC2)N(Cc2ccc(F)cc2)C(=O)Cc2cccs2)cc1 (configuration not stated) | 7.57% (inactive) |

| Compound | CPE inhibition |
| --- | --- |
| CC(=O)OCCNC(=O)Cn1cnc2c1c(=O)n(C)c(=O)n2C | 0.79% (inactive) |
| COc1ccc(C2CC(C(F)(F)F)n3nc(C(N)=O)c(Cl)c3N2)cc1OC (configuration not stated) | 3.38% (inactive) |
| CC1CCN(CC(=O)Nc2ccc(S(=O)(=O)N3CCCCC3)cc2)CC1 | -0.34% (inactive) |
| Cc1ccc(N2CC(C(=O)Nc3ccc(S(=O)(=O)N4CCOCC4)cc3)CC2=O)cc1 (configuration not stated) | -0.55% (inactive) |
| COc1ccc(CCNC(C)=O)cc1 | 3.67% (inactive) |
| CCOC(=O)C1(Cc2cccc(OC)c2)CCN(CCO)CC1 | -1.67% (inactive) |
| Cc1c(C(=O)N(C)Cc2cccc(F)c2)oc2c(Cl)cccc12 | 18% (inactive) |
| COc1cc2c(-c3ccccc3O)nc3c(c(C)nn3-c3ccccc3)c2cc1OC | 1.81% (inactive) |
| COc1cc(-c2nc3c(c(C)nn3-c3ccccc3)c3cc(OC)c(OC)cc23)ccc1O | 57.5% (inactive) |
| Cc1ccc(Nc2nc(CSc3nnc(-c4ccncc4)n3C)cs2)cc1 | 1.07% (inactive) |
| Cc1cc(C)n2nc(SCc3c(F)cccc3Cl)nc2n1 | 0.85% (inactive) |
| CN(C)S(=O)(=O)c1ccc2c(c1)C(=NO)c1cc(S(=O)(=O)N(C)C)ccc1-2 | 2.67% (inactive) |
| CN(CCO)S(=O)(=O)c1ccc2c(c1)C(=NO)c1cc(S(=O)(=O)N(C)CCO)ccc1-2 | -0.46% (inactive) |
| CCS(=O)(=O)N1CCN(c2ccccn2)CC1 | -0.21% (inactive) |
| Cn1nnnc1SCC(=O)N(C1CCCCC1)C1CCS(=O)(=O)C1 (configuration not stated) | -0.03% (inactive) |
| CCC(=O)NCCc1nc2cc(NC(=O)Nc3ccccc3)ccc2n1C | 1.28% (inactive) |
| CC(NC(=O)c1ccc(F)cc1Cl)C1CC2CCC1C2 (configuration not stated) | 1.15% (inactive) |
| COCc1cc(C)nc(SCC(=O)Nc2cc(C(F)(F)F)ccc2N2CCOCC2)c1C#N | 1.23% (inactive) |
| COCc1cc(C)nc(SCC(=O)Nc2ccc(N3CCOCC3)cc2)c1C#N | 1.56% (inactive) |
| CC(=O)CC(C)(C)n1nnc(-c2ccccc2)n1 | 1.03% (inactive) |
| COc1ccc(CNC(=O)N2CCN(c3ccc(F)cc3)CC2)cc1 | 0.79% (inactive) |
| Cn1c(SCc2ccccc2)nnc1-c1ccco1 | 3.37% (inactive) |
| Nn1c(SCc2cccc3ccccc23)nnc1-c1ccco1 | 0.35% (inactive) |

| Compound | CPE inhibition |
| --- | --- |
| Cc1ccc(SCCOCCN2CCOCC2)cc1 | -1.12% (inactive) |
| Cc1sc2nc(C(C)C)nc(SCC(=O)N3c4ccccc4CC3C)c2c1C (configuration not stated) | 16.1% (inactive) |
| Cc1sc2nc(C3CC3)nc(SCC(=O)N3CCCc4ccccc43)c2c1C | 20.9% (inactive) |
| CCc1nc(SCC(=O)N2CC(=O)Nc3ccccc32)c2c(C)c(C)sc2n1 | 0.22% (inactive) |
| Cc1sc2nc(C3CC3)nc(SCC(=O)N3CCc4ccccc4C3)c2c1C | 1.85% (inactive) |
| COc1ccccc1N=Nc1nc(-c2ccccc2)c(-c2ccccc2)[nH]1 | 12.4% (inactive) |
| CC(C)CNC(=O)COC(=O)CNC(=O)c1cc(Cl)cc([N+](=O)[O-])c1 | 1.69% (inactive) |
| COC(=O)C1=C(C)N(c2ccccc2)/C(=C/c2ccco2)C1=O | 0.77% (inactive) |
| CCc1ccc(NCCC(=O)c2ccc(Br)cc2)cc1 | 0.86% (inactive) |
| CCS(=O)(=O)N1CCCC(C(=O)Oc2ccc(Br)cc2)C1 (configuration not stated) | -0.04% (inactive) |
| O=C(O)c1cccc(NC(=O)c2cn(-c3ccccc3)nc2-c2ccc([N+](=O)[O-])cc2)c1 | 19% (inactive) |
| COc1cc(OC)cc(-c2oc(=O)c3cc(OC)c(OC)cc3c2/C=C/c2ccc(F)cc2)c1 | 3.91% (inactive) |
| COc1ccc(-c2oc(=O)c3cc(OC)c(OC)cc3c2/C=C/c2ccc(F)cc2)cc1 | 5.33% (inactive) |
| Cc1cc(N(C(=O)c2ccco2)C(C(=O)NC2CCCCC2)c2ccccc2)ccc1-n1cnnn1 (configuration not stated) | 0.41% (inactive) |
| CCN(CC)c1ccc(NC(=O)C(C)C)cc1 | 0.56% (inactive) |
| Cc1[nH]c(C)c(S(=O)(=O)N2CCN(c3cccc(C(F)(F)F)c3)CC2)c1C(=O)N1CCCC1 | 2.4% (inactive) |
| Cc1[nH]c(C)c(S(=O)(=O)N2CCN(c3ccccc3)CC2)c1C(=O)N1CCCCC1 | 0.61% (inactive) |
| Cc1[nH]c(C)c(S(=O)(=O)N2CCN(c3cccc(Cl)c3)CC2)c1C(=O)N1CCCC1 | 0.18% (inactive) |
| COc1cccc(N2CCN(S(=O)(=O)c3c(C)[nH]c(C)c3C(=O)N3CCCCC3)CC2)c1 | 1.56% (inactive) |
| Cc1nc(SCC(=O)NCc2ccco2)c2c(=O)n(C)c(=O)n(CC(C)C)c2n1 | 1.51% (inactive) |
| O=c1c2c(n3cnnc3n1C1CCCCC1)-c1ccccc1CC21CCCCC1 | 3.08% (inactive) |
| O=C(CCn1nnc2ccccc2c1=O)N[C@@H](Cc1ccccc1)C(=O)O | 2% (inactive) |
| COc1ccc(OC)c(CN2CCN(C(=O)c3ccco3)CC2)c1 | 0.83% (inactive) |

| Compound | CPE inhibition |
| --- | --- |
| CNC(=O)CN1C(=O)NC(Cc2c[nH]c3ccccc23)C1=O (configuration not stated) | 2.1% (inactive) |
| CC(C)(C)OC(=O)CN1C(=O)NC(Cc2c[nH]c3ccccc23)C1=O (configuration not stated) | -0.27% (inactive) |
| CC1CN(C(=O)/C=C/c2ccc(SC(F)F)cc2)CC(C)O1 (configuration not stated) | 1.82% (inactive) |
| Cc1occc1-c1nnc(SCC(N)=O)n1Cc1ccccc1 | 1% (inactive) |
| COC(=O)c1cccnc1NC(=S)NC1CCCCC1 | 0.64% (inactive) |
| CC(C)OC(=O)c1ccc(Cn2nnc3ccccc3c2=O)cc1 | 12.4% (inactive) |
| Cc1ccc(O)c(NC(=S)NC(=O)c2ccc(-c3ccc(Cl)cc3)o2)c1 | -0.16% (inactive) |
| Cc1ccc(O)c(NC(=S)NC(=O)CC(C)C)c1 | 0.23% (inactive) |
| CC(C)(C)c1ccc(C2C(C(=O)c3ccco3)=C(O)C(=O)N2CC2CCCO2)cc1 (configuration not stated) | 8.05% (inactive) |
| O=C(CCn1c(=O)c2ccccc2n(Cc2cc(=O)n3ccccc3n2)c1=O)NCc1ccco1 | 64% (inactive) |
| O=C(CCCn1c(=O)c2sccc2n(CC(=O)NCc2ccco2)c1=O)NCc1ccco1 | -0.82% (inactive) |
| Cc1ccccc1Cn1c(=O)n(CCCC(=O)NCc2ccco2)c(=O)c2sccc21 | 3.02% (inactive) |
| Cc1cccc2nc(Cn3c(=O)n(CCC(=O)NCc4ccco4)c(=O)c4sccc43)cc(=O)n12 | 10.2% (inactive) |
| O=C(C1=C[C@@H](c2coc3ccccc3c2=O)C[C@@H](OCc2ccc(CO)cc2)O1)N1CCN(Cc2ccc3c(c2)OCO3)CC1 | 4.77% (inactive) |
| COC(=O)c1cc(S(=O)(=O)NCCc2cccc(C)c2)cn1C | 0.96% (inactive) |
| COc1ccccc1CNC(=O)Cc1csc(NC(=O)Nc2ccccc2OC)n1 | 7.68% (inactive) |
| CC(C)(C)c1csc(NC(=O)Nc2ccccc2)n1 | 17.7% (inactive) |
| O=C(CCCCCNC(=O)N1CCn2c1nc1ccccc12)N[C@@H](Cc1ccccc1)C(=O)O | 0.73% (inactive) |
| Cc1ccc2c(Cl)cc(Cl)c(OCC(=O)Nc3ccc(C)c(S(=O)(=O)N(C)C)c3)c2n1 | 1.79% (inactive) |
| CCN1CCN(c2nc3c(C)cccn3c(=O)c2/C=C(\C#N)C(=O)NC)CC1 | 2.17% (inactive) |
| Cc1cccn2c(=O)c(/C=C(\C#N)C(=O)NCc3ccco3)c(N3CCC(C(N)=O)CC3)nc12 | 2.25% (inactive) |
| CNC(=O)/C(C#N)=C/c1c(N2CCN(c3ccccc3)CC2)nc2c(C)cccn2c1=O | 14.9% (inactive) |
| Cc1cccn2c(=O)c(/C=C(\C#N)C(=O)NCc3ccco3)c(N3CCOCC3)nc12 | 1.08% (inactive) |
